HER2 expr 66K: inhibitors of human Her2 kinase expression; P04626; SKBR-3 HER2 protein level, AlphaScreen, 18-24 h; hits give low values; HER2 level % of control, % at 10 µM; actives 0.69% (n = 65,000);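 active = HER2 level under 5% of the carrier-only control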;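 note: lower value means stronger loss of Her2 protein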
SK-BR-3 tox 24h: SK-BR-3 proliferation inhibitors. SK-BR-3 viability, CellTiter-Glo ATP luminescence, 24 h; hits give low values. viability, % at 10 µM. actives 0.47% (n = 41,000);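 active = viability at or below the median of all test compounds minus 3 SD, in both replicates if run twice, cut at about 45% in these data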
Jurkat viability: reduces viability or proliferation of Jurkat cells; Jurkat E6.1 viability, ATP luminescence, 48 h; inhibition, % at 4 µM; actives 1.2% (n = 56,000);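 active = inhibition above the mean inhibition of all tested compounds plus 3 SD, cut at about 28% in these data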
Numbers stand for hits; – = inactive; · = no result given. Rows were chosen to be rich in hits. Some 1.9% of all compounds tested hit in one or more screens of this group.

SMILES | HER2 expr 66K | SK-BR-3 tox 24h | Jurkat viability
COc1ccc(CCNCc2csc3nc4ccccc4n23)cc1OC | – | – | 46
Cc1cccc(N(CC(=O)NCc2ccc3c(c2)OCO3)C(=O)CCC(=O)Nc2ccccn2)c1C | – | – | –
Cc1ccnc(SCCn2c(N3CCOCC3)nc3c2c(=O)n(C)c(=O)n3C)n1 | – | – | –
CN(C)c1nc(N)nc(CSc2nc3cc(Cl)ccc3o2)n1 | · | – | –
CCCCOC(=O)C1Cc2ccccc2C(=O)O1 (stereo unspecified) | · | – | –
CCOC(=O)c1[nH]c2ccc(C)cc2c1N | – | – | ·
c1coc(CNc2ncnc3sc4c(c23)CCCCC4)c1 | – | · | –
O=C(NCc1ccccn1)C1CCN(S(=O)(=O)c2cccs2)CC1 | – | – | –
O=C(NC1CCCC1)C(c1ccco1)N(Cc1ccccc1)C(=O)c1csnn1 (stereo unspecified) | – | – | –
COCCN1Cc2cccc(C(=O)NCc3ccc4c(c3)OCO4)c2C1=O | – | · | –
CC(C)C(OC(=O)CN1C(=O)COc2ccccc21)C(=O)NC1CCCC1 (stereo unspecified) | – | – | –
O=C(C1CC1)N1CCc2cc(S(=O)(=O)N(CCO)Cc3ccccc3)ccc21 | – | · | –
COc1ccc(S(=O)(=O)N2CCC(C(N)=O)(N3CCCCC3)CC2)cc1 | – | · | –
O=C(Nc1nccs1)C1C2/C=C\CCCCC21 (stereo unspecified) | -28 | – | –
Cn1cc(C(=O)NC2CCCCC2)c(=O)c2cc(S(=O)(=O)N3CCCC3)ccc21 | -4.8 | – | –
C=CCn1c(SCC(N)=O)nnc1-c1cc(Br)ccc1O | – | – | –
CCN(CC)c1ccc2cc(C(=O)Nc3ccccn3)c(=O)oc2c1 | – | – | ·
c1cncc(-c2nc(Oc3ccc(-c4nnco4)cc3)c3c4c(sc3n2)CCCC4)c1 | – | · | –
COc1cccc(NC(=O)N2CCC(C(N)=O)(N3CCCCC3)CC2)c1 | – | 40 | –
COc1cccc(N2CCN(C(=O)c3[nH]c(C)c(C(C)=O)c3C)CC2)c1 | – | · | 91
COC(=O)c1cccc(NC(=O)c2nn(C)c(=O)c3ccccc23)c1 | – | · | –
CCC(CO)NCc1ccc2c(c1)n(C)c(=O)n2C (stereo unspecified) | – | – | –
N#CN=C1CCCCCN1CC(N)=O | · | · | –
Cc1ccnc(NC(=O)CCCOc2cc(=O)n(C)c3ccccc23)c1 | – | · | 89
CC(=O)c1c(C)[nH]c(C(=O)N2CCN(C(=O)c3ccco3)CC2)c1C | – | · | –
SMILES | HER2 expr 66K | SK-BR-3 tox 24h | Jurkat viability
CCOC(=O)N1CCN(C(=O)c2oc3ccc(S(=O)(=O)N4CCCCC4)cc3c2C)CC1 | – | · | –
O=C(NCCCN1CCc2ccccc2C1)C1CCN(S(=O)(=O)N2CCCC2)CC1 | – | · | –
CCN(CC)S(=O)(=O)c1cccc(C(=O)Nc2cccnc2)c1 | – | · | –
CCOC(=O)c1c(C)c(C(=O)Nc2ccccc2)c(C)n1CC | – | · | –
CCN(CC)S(=O)(=O)c1cc(C(=O)Nc2ccncc2)ccc1Cl | – | · | 48
CC1CN(c2oc(COc3ccc(Cl)cc3Cl)nc2C#N)CC(C)O1 (stereo unspecified) | -19 | · | –
CCOc1ccc(N2CC(C(=O)Oc3ccccc3)CC2=O)cc1 (stereo unspecified) | – | · | –
Fc1ccc(-c2nc3n(n2)Cc2ccccc2-3)cc1 | – | – | –
Cc1cc(NC(=O)CSc2nnc3c(C)cc4c(C)ccc(C)c4n23)no1 | – | – | 90
O=C(CSc1nnc(CNC(=O)c2cccs2)o1)NCCc1ccccc1 | – | · | ·
CC(C)(C)NC(=O)CC(CC(=O)O)c1ccccc1 (stereo unspecified) | – | · | –
CCOC(=O)c1[nH]c(C)c(C(=O)Nc2cc(OC)ccc2OC)c1C | – | · | 80
CCCOc1ccc(C(=O)CCN2CCCCC2)cc1 | -20 | – | –
O=S1(=O)C=C(Sc2nc3cc(Cl)ccc3o2)c2ccccc21 | -18 | · | 99
O=C(c1ccc2nc(-c3ccco3)c(-c3ccco3)nc2c1)N1CCN(c2ccccc2)CC1 | – | – | –
CCCn1c(NC(=O)c2cccc(S(=O)(=O)N3CCCC3)c2)nc2ccccc21 | -3.3 | · | 44
CN(C)c1ccc2c(c1)OC(N)=C(C#N)C2c1cccc(F)c1 (stereo unspecified) | – | · | 86
COc1ccc(-c2nnnn2-c2ccccc2OC)cc1 | – | – | 48
Fc1ccc2[nH]c3c(N4CCN(c5ccccc5)CC4)ncnc3c2c1 | – | – | ·
CCC/C(O)=C1\C(=O)CC(C)(C)CC1=Nc1ccc(OC)cc1OC | – | – | 86
COc1ccc(CCNc2nc(-c3sc(N)nc3C)cs2)cc1OC | – | · | –
CCCn1c(NC(=O)c2ccccc2)nc2ccccc21 | – | – | –
O=C(O)CCc1nn2cc(-c3ccccc3)nc2[nH]c1=O | -19 | – | ·
CCCCCn1c(SCC#N)nc2cc(C(=O)NC3CCCCC3)ccc2c1=O | -20 | – | –
Cn1c(=O)cc(OCCCC(=O)NCc2ccccn2)c2ccccc21 | – | · | –
SMILES | HER2 expr 66K | SK-BR-3 tox 24h | Jurkat viability
CCS(=O)(=O)Nc1ccc(-c2ccc(NS(=O)(=O)CC)c(OC)c2)cc1OC | – | – | –
CCOc1ccc(Nc2nc3c(c(=O)[nH]2)CCCC3)cc1 | – | – | –
COc1nc(C#N)nc(N(C)C)n1 | – | – | –
O=C(CSc1nnc(-c2ccccc2)n1Cc1ccccc1)N1CCOCC1 | – | · | –
Cc1ccc(-n2nc(C)c3c2OC(N)=C(C#N)C3c2ccc(F)cc2)cc1 (stereo unspecified) | -28 | – | –
N#C/C(C(N)=O)=c1/ccc2c(c1)N1C3=C(CCCC3)CC3CCCCC31N=2 (stereo unspecified) | -29 | – | –
COc1cccc(C2=CC(c3cccc(OC)c3OC)n3nnnc3N2)c1 (stereo unspecified) | – | – | 67
CCn1c(SCC(=O)N2CCC(C(N)=O)(N3CCCCC3)CC2)nnc1-c1ccccc1 | – | – | –
CC1CCN(S(=O)(=O)c2ccc3c(c2)c(=O)c(C(=O)NC2CCCC2)cn3C)CC1 | – | · | –
Nc1nc2sc3c(c2cc1C(=O)N1CCOCC1)CCCC3 | – | · | –
O=c1[nH]c(Nc2nc3ccccc3o2)nc2c1CCCC2 | -3.3 | · | –
COc1ccc(OC)c(N=CC2=C(O)CC(C)(C)CC2=O)c1 | – | · | –
O=c1c2ccccc2nnn1CSc1nnc(-c2cccs2)n1Cc1ccccc1 | – | · | 28
COC(=O)C1=C(C)N(CC2CCCO2)C(=O)C1 (stereo unspecified) | – | · | –
Cc1c(C#N)c(N)c(C(=O)c2ccccc2)n1Cc1ccccc1 | -32 | – | ·
O=C(c1ccc(C(=O)N2CCOCC2)nc1)N1CCOCC1 | – | – | –
COC(=O)Cn1nc(-c2ccccc2)c2ccccc21 | – | · | –
O=C(Nc1ccc(N2CCOCC2)cc1)Nc1ccc2nc(-c3ccco3)c(-c3ccco3)nc2c1 | – | – | 83
Cc1nn(-c2cccc(Cl)c2)c2c1C(c1ccncc1)C(C#N)=C(N)O2 (stereo unspecified) | – | – | ·
CC1CCCCC1NC(=O)c1cn(C)c2ccc(S(=O)(=O)N3CCCC3)cc2c1=O (stereo unspecified) | – | 43 | –
Cc1ccc(NC(=O)CSc2nnc(Cn3cnc4ccccc43)o2)cc1 | – | · | –
COc1ccc(N2CCN(S(=O)(=O)c3ccc(C(=O)NCc4ccco4)cc3)CC2)cc1 | – | · | ·
